# Hits are enriched below; roughly 12% of the tested compounds scored in any of these assays.
# Sfp PPTase inh: blocks B. subtilis Sfp PPTase activity; actives 3.5% (n = 310,000); Potency, µM, without a hit: largest response in the series, negative = inhibition, usual class: inhibitors; Biochemical Sfp PPTase activity, qHTS;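 further: the enzyme is Sfp with the accession as filed and its product quenches rhodamine fluorescence; 0% = enzyme reaction without inhibitor and -100% = no enzyme wells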
#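 Fluorescence-quenching assay with 15 nM Sfp, 5 uM rhodamine-CoA and 12.5 uM BHQ-2-labelled ybbR peptide in pH 7.6 Hepes/MgCl2 buffer. Enzyme was pre-incubated with compound for 15 min at room temperature. Rate was taken from the 30-min fluorescence change (525/598 nm).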
# BAZ2B block: blocks human BAZ2B | actives 4.4% (n = 360,000) | AlphaScreen BAZ2B-H3K14Ac peptide displacement | Q9UIF8 | AID 504333 | Potency, µM (doses to about 114 µM), without a hit: top-dose activity change, negative = inhibition, most hits filed as inhibitors; further: on the % scale 0 is the no-effect control and ±100 the full control effect; nearly all actives have a fitted effect of over 60% in size
#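 Protein-peptide AlphaScreen: BAZ2B 50 nM, b-H3K14Ac 50 nM, 1x PBS pH 7.4 + 0.01% Tween-20. Preincubation 30 min RT; cpd 30 min RT (top 110 uM); beads 20 min RT, light-protected.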
# PLK1 PBD inh: blocks phosphopeptide binding to human PLK1 polo-box domain; Potency, µM, for inactives: max response, negative = inhibition, most hits filed as inhibitors; Plk1 PBD binding of FITC phosphopeptide, fluorescence polarization; AID 720504; actives 2.8% (n = 360,000); P53350; further: series mostly up to about 57 µM; on the % scale 0 is the no-effect control and ±100 the full control effect; nearly all actives have a fitted effect of over 65% in size
# HP1b chromo inh: blocks HP1-beta chromodomain binding to methylated histone tails; Potency, µM (titrated, usually from 114 µM), for the others: at the highest dose activity change, negative = inhibition, most hits filed as inhibitors; AID 540317; actives 0.56% (n = 390,000); P83916; AlphaScreen HP1-beta / biotin-H3K9me3 peptide binding; further: nearly all actives have a fitted effect of over 70% in size
# Target sequence (P83916 whole entry, looked up): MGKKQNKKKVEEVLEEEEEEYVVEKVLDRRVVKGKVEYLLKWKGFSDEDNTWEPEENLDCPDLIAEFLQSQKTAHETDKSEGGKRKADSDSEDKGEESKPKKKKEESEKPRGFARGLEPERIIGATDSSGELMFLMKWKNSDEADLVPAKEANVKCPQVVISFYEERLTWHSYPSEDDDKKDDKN
#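 AlphaScreen: HP1-beta (50 nM) preformed 30 min with biotin-H3(1-18)K9me3 peptide (50 nM) in PBS pH 7.4, 0.01% Tween-20. Compound added for 30 min at RT, then streptavidin donor/nickel chelate acceptor beads (10 ug/mL) for 30 min.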
# JMJD2A Tudor inh: JMJD2A Tudor domain (human) inhibition; actives 4.4% (n = 390,000); O75164; AlphaScreen JMJD2A-Tudor / H3K4me3 peptide binding; Potency, µM (titrated, usually from 114 µM), inactives show at the top dose activity change, negative = inhibition, hits mostly inhibitors; further: on the % scale 0 is the no-effect control and ±100 the full control effect; nearly all actives have a fitted effect of over 50% in size
# G9a block: inhibitors of human histone lysine methyltransferase G9a. Q96KQ7. G9a H3K9 monomethylation, AlphaScreen, 2 h. Potency, µM (highest dose often 102 µM), inactives show at the top dose activity, negative = inhibition, actives largely listed as inhibitors. actives 8.8% (n = 350,000). AID 504332; further: on the % scale 0 is the no-effect control and ±100 the full control effect; nearly all actives have a fitted effect of over 75% in size
# Target sequence (Q96KQ7 913-1193 limits assumed): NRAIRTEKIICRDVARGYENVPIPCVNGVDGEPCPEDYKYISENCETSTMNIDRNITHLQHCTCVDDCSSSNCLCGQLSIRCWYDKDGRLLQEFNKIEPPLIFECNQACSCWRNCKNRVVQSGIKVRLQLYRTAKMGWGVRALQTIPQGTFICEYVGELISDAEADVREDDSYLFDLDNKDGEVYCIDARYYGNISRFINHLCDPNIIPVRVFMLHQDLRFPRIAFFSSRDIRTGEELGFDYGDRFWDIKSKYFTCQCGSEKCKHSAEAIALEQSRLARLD
#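 AlphaScreen detection with an anti-monomethyl H3K9 antibody quantified product after a 2 h room-temperature reaction containing 500 nM biotinylated H3K9 peptide, 20 µM SAM and 20 nM enzyme, which had been preincubated 15 min with compound.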
# * = called active by the depositor; ? = inconclusive; nt = not tested or not shown; ! = repeats disagree; [ ] = remark or other dose. The call rests on the fitted dose curve; in most records, active means well fitted curve in the direction sought with a large enough effect; inconclusive means small, poorly fitted or top-dose-only effect, or another doubt; inactive means no such curve, though single readings can be large; an effect the other way counts as inactive or inconclusive. Potency means the concentration at half of the fitted maximal effect.
SMILES,Sfp PPTase inh,BAZ2B block,PLK1 PBD inh,HP1b chromo inh,JMJD2A Tudor inh,G9a block
O=C1NC(=S)S/C1=C\c1ccc2ccccc2c1,3.4%,50.1µM*,29.9µM*,-5.2%,?,-5.4%
C=CCn1c(SCC(=O)Nc2cccc(S(=O)(=O)N(C)c3ccccc3)c2)nnc1C1CC1,nt,-1.7%,-5.8%,6.6%,-13.7%,4.9%[0.501 µM]
NNC(=O)CSCc1ccc(Cl)cc1Cl,3.0%,-6.8%,-17.4%,36.6%,-5.1%,4.1%[59 µM]
COC(=O)c1ccc(C2NC(C(=O)O)CS2)cc1 (stereo unspecified),56.2µM*,?,-6.8%,-63.1%,6.31µM*,3.55µM*
CCn1cc(C(=O)NCCN(C)C)c(=O)c2cc(F)c(N3CCN(C)CC3)cc21,-1.9%,-1.4%,-11.0%,5.2%,-9.2%,50.1µM*
CCOC(=O)c1c(C)[nH]c(C(=O)COC(=O)c2ccco2)c1C,nt,nt,4.8%,29.6%,-18.5%,nt
S=c1[nH]nc([C@@H]2C[C@H]2c2ccccc2)n1-c1ccccc1,-15.0%,-9.4%,-8.0%,-4.7%,17.8µM*,2µM*
CC(C)(C)N(Cc1ccccc1)C(=O)COC(=O)C1=NN(c2ccccc2)C(=O)CC1,nt,6.2%,-0.3%,8.5%,-17.2%,-42.4%
Cc1csc(SC(C)C(=O)Nc2ccc(Cl)cn2)n1 (stereo unspecified),7.6%,-4.6%,26.7µM*,-0.9%,0.8%[11.4 µM],18.0%[59 µM]
CN(C)c1ccc(CNc2nc(-c3ccco3)nn2S(=O)(=O)c2ccc(Cl)cc2)cc1,nt,11.7%,nt,-18.9%,?,0.7%[59 µM]
Cc1ccc2c(c1)sc(C)[n+]2CCCS(=O)(=O)[O-],1µM*,-37.2%,-28.7%,55.2%,-17.7%,?
CC(C)Cc1ccc(C(C)CC2=CCC(CN(C)C)C2=O)cc1 (stereo unspecified),nt,nt,-24.9%,110.7%,55.6%,nt
O=C(NC(=S)Nc1nc(-c2ccc(Cl)cc2)cs1)c1cccs1,-2.7%,-16.9%,10.6µM*,-16.2%,?,20.6%[59 µM]
COc1ccc(NC(=S)NC(NC(=O)/C=C/c2ccccc2)C(Cl)(Cl)Cl)cc1 (stereo unspecified),34.2%,-2.3%,-14.3%,20.7%,-13.4%[57.1 µM],8.7%[59 µM]
Cc1c(N)cccc1[N+](=O)[O-],nt,-6.7%,-12.8%,3.2%,-2.8%,-2.9%[0.501 µM]
CCOC(=O)N1CCC(Nc2c(-c3ccccc3)c(=O)c2=O)CC1,17.6%,-13.7%,-6.0%,14.4%,-17.7%,56.2µM*
O=C1C(=O)N(CC2CCCO2)C(c2ccco2)/C1=C(/O)c1ccc(F)cc1 (stereo unspecified),7.7%,-25.5%,-7.5%,35.2%,-3.8%,?
CCCCn1c(N)c(N(CCOC)C(=O)COC(=O)c2ccccc2OCC)c(=O)[nH]c1=O,17.4%,-12.0%,-4.5%,19.3%,-9.0%,51.4%
Nc1ccc(C(=O)N/N=C/c2ccc(N3CCOCC3)s2)cc1,nt,nt,-9.0%,18.6%,-24.2%,nt
COc1ccc(C(=O)NC(=S)Nc2nc(C)c(C(=O)N(C)C)s2)cc1,63.1µM*,?,-13.5%,4.1%,-26.5%,?
Cc1ccc(N2C(=O)/C(=C\c3ccco3)SC2=S)cc1,14.1µM*,56.2µM*,-6.4%,-14.9%,-32.4%,-6.0%[12.7 µM]
O=C(COC(=O)/C=C/c1ccccc1)NNC(=O)c1ccc([N+](=O)[O-])cc1,nt,3.1%,-1.5%,31.7%,0.0%,15.7%
O=C(NC(=S)Nc1cccc(Cl)c1N1CCCCC1)c1cccs1,23.5%,-28.2%[57.1 µM],-1.0%,?,56.2µM*,-25.9%
N#Cc1ccc(NC(=O)CSc2cn[nH]n2)cc1,10.3%,-13.6%,0.0%,50.3%,4.1%,?
CCOC(=O)C1CCN(Cc2ccccc2C(F)(F)F)CC1,-19.8%,79.4µM*,0.9%,?,2.82µM*,15.8µM*
SMILES,Sfp PPTase inh,BAZ2B block,PLK1 PBD inh,HP1b chromo inh,JMJD2A Tudor inh,G9a block
Cc1cccc(N=C2NC(=O)/C(=C/c3cccs3)S2)c1,1.0%,-4.5%,-19.4%,-1.8%,-29.6%,1.6%[59 µM]
O=C(N/N=C/c1cccnc1)c1ccccc1,2.9%,4.9%,-2.7%,18.7%,-11.0%,13.9%
O=C(COc1ccc(F)cc1Br)NCCCN1CCCC1=O,nt,nt,-15.0%,25.8%,-4.5%,nt
CCC1CN(C(=O)N2CCC(C(=O)NCc3cc(OC)ccc3OC)CC2)c2ccccc2O1 (stereo unspecified),nt,-30.2%,nt,27.6%,-18.1%,-27.2%[59 µM]
CC1(C)Cc2c(sc3c2c(=N)n(Cc2ccco2)c(=O)n3Cc2ccccc2)CO1,-13.3%,79.4µM*,?,-7.0%,-7.5%[11.4 µM],?
OCC1(Cc2ccccc2)CCN(Cc2ccccn2)CC1,15.0%,-0.4%,-13.0%,45.5%,-2.9%,nt
O=C(Nc1ccccc1)O[C@@H]1C[C@H]2CCC(=O)N3CC[C@@H](C1)[C@@H]23,-3.0%,4.8%,nt,nt,nt,nt
COc1ccccc1C(=O)OCc1c(F)cccc1Cl,-4.3%,70.2%,5.4%,106.9%,63.2%,166.2%[59 µM]
O=C(N/N=C/c1cc([N+](=O)[O-])ccc1O)C1C2CCCCC21 (stereo unspecified),24.6%,44.7µM*,nt,nt,nt,?
CCCCNC(=S)N1CCN(c2ccccc2Cl)CC1,7.5%,13.2%,-9.9%,71.4%,11.5%[57.1 µM],1.9%
O=c1c2c3c(sc2[nH]c(=S)n1Cc1ccco1)CCC3,50.1µM*,44.7µM*,?,2.1%,-16.2%[11.4 µM],14.1µM*
Cc1cc(C)nc(SCc2cc(=O)c(OC(=O)c3ccc(Cl)c([N+](=O)[O-])c3)co2)n1,9.7%,?,?,10.2%,-32.1%,?
O=C(C1=C(O)C(=O)N(c2ncccn2)C1c1ccc(Cl)c(Cl)c1)c1ccco1 (stereo unspecified),56.2µM*,79.4µM*,-23.6%,?,7.08µM*,39.8µM*
COC(=O)c1[nH]c2cc(OC)c(OC)cc2c1/C=N/Nc1ccccc1,-14.8%,-10.3%,7.5%,30.3%,-6.0%,35.5µM*
O=C1CC(C(F)(F)C(F)(F)C(F)(F)C(F)F)=Nc2ccccc2N1,11.3%,5.9%,-5.1%,13.1%,6.7%,12.3%
N#Cc1cc(Sc2ccccn2)c(Sc2ccccn2)cc1C#N,-12.3%,2.1%,?,14.2%,-17.5%,31.6µM*
Cc1ccc(/C=N/N2CCN(Cc3cccc4ccccc34)CC2)s1,8.1%,-6.2%,3.7%,-20.2%,-31.4%,20.0%[0.501 µM]
CNC1=C(Br)C(=O)c2ccncc2C1=O,-26.2%,nt,nt,nt,nt,nt
Cc1ccc(CN2CCN(/N=C/c3ccc(C)s3)CC2)cc1,-11.8%,39.8µM*,8.8%,?,?,-18.3%[59 µM]
O=C(Nc1nc(-c2cccs2)c(-c2cccs2)s1)C1CCCC1,5.2%,14.1%,-0.5%,57.5%,-2.8%,-17.8%
